# Only some compounds are listed: those with a hit (about 15% of all), similar ones and a draw of the others.
# ALOX12 inh – inhibitors of human 12S-lipoxygenase ALOX12 | purified 12hLO, xylenol orange hydroperoxide absorbance | Potency, µM (titrated, usually from 108 µM), without a hit: at the highest dose activity change, negative = inhibition, hits mostly inhibitors | 580,000 compounds, 1.1% hits | P18054
#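 Purified human 12hLO at 150 nM in 25 mM Hepes, 0.01% Triton X-100, pH 7.0, preincubated 15 min at room temperature with compound. Reaction started with 40 uM arachidonic acid, 30 min at room temperature. Hydroperoxide measured by Fe-xylenol orange, 573/405 nm absorbance ratio.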
# Gal4-VP16 FLuc – counter-screen for ROR gamma inhibitors: Gal4-VP16 reporter. Drosophila S2 Gal4-VP16 UAS-luciferase, luminescence, 20 h. Potency, µM (series often up to 53.6 µM), without a hit: top-dose activity, negative = inhibition, usual class: inhibitors. 310,000 compounds, 3.5% hits;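 further: Gal4-VP16 expression switched on by copper sulfate through the metallothionein promoter; nearly all actives have a fitted effect of over 50% in size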
# RORg inh – blocks mouse ROR gamma transcriptional activity | P51450 | Drosophila S2 Gal4-RORgamma UAS-luciferase reporter, 20 h | Potency, µM (titrated, usually from 53.6 µM), for inactives: top-dose activity change, negative = inhibition, usual class: inhibitors | 310,000 compounds, 5.4% hits | AID 2551; further: nearly all actives have a fitted effect of over 60% in size
# Target sequence (P51450 whole entry, looked up, the tested form may be a part): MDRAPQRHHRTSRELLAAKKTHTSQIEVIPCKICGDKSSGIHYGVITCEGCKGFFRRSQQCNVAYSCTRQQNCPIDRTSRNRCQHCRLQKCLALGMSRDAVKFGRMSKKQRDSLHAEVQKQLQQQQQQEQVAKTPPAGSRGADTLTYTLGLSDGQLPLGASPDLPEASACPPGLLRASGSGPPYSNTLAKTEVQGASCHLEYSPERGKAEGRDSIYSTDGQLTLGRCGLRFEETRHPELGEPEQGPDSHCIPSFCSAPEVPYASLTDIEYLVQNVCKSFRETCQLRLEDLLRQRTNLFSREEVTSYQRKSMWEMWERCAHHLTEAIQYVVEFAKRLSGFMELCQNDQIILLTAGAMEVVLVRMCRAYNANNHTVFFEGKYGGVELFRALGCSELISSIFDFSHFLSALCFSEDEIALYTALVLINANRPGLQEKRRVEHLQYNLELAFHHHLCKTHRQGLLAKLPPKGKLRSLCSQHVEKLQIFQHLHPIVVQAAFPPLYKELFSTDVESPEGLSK
#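 Luciferase reporter read in Schneider cells carrying Gal4-RORγ (mouse) and UAS-Photinus luciferase; cells given compound 1 h before 700 uM copper sulfate induction, then incubated 20 h at ambient temperature.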
# ELG1 repair inh – ELG1-dependent DNA repair inhibition; HEK293T ELG1-luciferase reporter, luminescence, 16 h; DNA damage induced by 5-fluorouridine; Potency, µM (titrated, usually from 46.1 µM), for inactives: top-dose activity change, negative = inhibition, usual class: inhibitors; 330,000 compounds, 2.3% hits; AID 504467; further: nearly all actives have a fitted effect of over 55% in size
#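 HEK293T cells expressing luciferase-tagged ELG1 (2,000/well) received 5-Fluorouridine plus compound or DMSO for 16 hr at 37 °C. Luciferase was read by ONE-Glo luminescence after 30 min at room temperature.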
# DT40 TDP1 no CPT – qHTS for Inhibitors of human tyrosyl-DNA phosphodiesterase 1 (TDP1): qHTS in cells in absence of CPT; 420,000 compounds, 15% hits; DT40 Tdp1-/- hTDP1 cells, no CPT, ATP luminescence, 48 h; AID 686978, 2013; Potency, µM (doses to about 46.2 µM), for the others: at the top dose activity change, negative = growth inhibition, hits mostly inhibitors; further: nearly all actives have a fitted effect of over 55% in size
#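 Readout: luminescence from CellTiter-Glo after 30 min in the dark at RT. Cells: DT40 Tdp1-/- with stable hTDP1, 400/well. Exposure: compounds alone, ≥48 hr, 37 °C.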
# TDP1 cell CPT – growth inhibition of DT40 Tdp1-/-;hTDP1 cells with camptothecin (screen for TDP1 inhibitors). chicken DT40 Tdp1-/-;hTDP1 cells + 20 nM CPT, ATP luminescence, 48 h. Potency, µM (titrated, usually from 46.2 µM), for inactives: at the highest dose activity change, negative = growth inhibition, actives largely listed as inhibitors. 420,000 compounds, 12% hits; further: nearly all actives have a fitted effect of over 55% in size
#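 Chicken DT40 Tdp1-/- cells stably complemented with human TDP1 were seeded at 400 cells/well in medium containing 20 nM camptothecin, exposed to pin-transferred compounds, and grown at 37 °C for at least 48 hr. Viability was read as ATP luminescence.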
# * marks the source's active call; other numbers are inactive results; ? = inconclusive; / = no result shown; [ ] = remark or other dose. The call rests on the fitted dose curve; in most records, active means well fitted curve in the direction sought with a large enough effect; inconclusive means small, poorly fitted or top-dose-only effect, or another doubt; inactive means no such curve, though single readings can be large; an effect the other way counts as inactive or inconclusive. On the % scale 0 is the no-effect control and ±100 the full control effect; potency means the concentration at half of the fitted maximal effect.
SMILES,ALOX12 inh,Gal4-VP16 FLuc,RORg inh,ELG1 repair inh,DT40 TDP1 no CPT,TDP1 cell CPT
CC(=O)N1CCC2(CC1)OC(=O)C(C)=C2C(=O)NCCN1CCCC1,6.5%,/,/,/,/,/
Cc1ccc2[nH]c(C(=O)NCc3nc(-c4cccc(NC(=O)c5cc(C)oc5C)c4)oc3C)cc2c1,-0.3%,/,/,/,?,?
CC(NC(=O)c1ccc(-c2ccc(F)cc2)o1)C12CC3CC(CC(C3)C1)C2 (configuration not stated),-30.7%,/,/,/,/,/
CCc1ccc(/C=C2/SC(=S)N(CCCC(=O)Nc3ccccc3C(=O)O)C2=O)cc1,?,-18.3%,-14.6%,-3.2%,11.8%,0.3%
Cc1ccc2cc(CN(Cc3ccco3)C(=O)C3CCCCC3)c(=O)[nH]c2c1C,132.9%,-3.7%,-0.4%,?,?,?
COc1cccc(CNC(=O)C2CCN(Cc3cc4ccccc4n3Cc3ccccc3)CC2)c1OC,-11.3%,/,/,/,?,?
N=c1ccn(Cc2cccc(Cl)c2)cc1,0.1%,?,-0.4%,?,2.06µM*,2.59µM*
O=C(COCc1cc(-c2cccs2)on1)Nc1cc(C(F)(F)F)ccc1Cl,-9.8%,/,/,/,?,?
COc1ccc(NC(=S)NCc2ccc(Cl)cc2)c(OC)c1,?,?,-11.8%[1.91 µM],7.2%,?,?
COc1ccc(-c2nc3c(C#N)c[nH]n3c2NC2CCCCC2)c(OC)c1,0.9%,/,/,/,?,?
CC(NC(=O)CCc1ncc(-c2ccc(F)cc2F)o1)c1ccc2c(c1)OCO2 (configuration not stated),-17.7%,/,/,/,/,/
Cn1nccc1C(=O)NCc1ccc2c(c1)CCN2C(=O)c1ccccc1,3.0%,/,/,/,-20.9%,-0.5%
Cc1cc(O)c2c(CN3CCN(C(c4ccccc4)c4ccccc4)CC3)cc(=O)oc2c1,27.2%,/,/,/,/,/
COCCC1CCCCN1C(=O)c1cc(COc2ccc(-n3cncn3)cc2)on1 (configuration not stated),4.6%,8.91µM*,0.1%,?,2.06µM*,5.17µM*
Cc1nc2cccnc2n1CC1CCCN(C(=O)Nc2cccc(C(F)(F)F)c2)C1 (configuration not stated),50.6%,/,/,/,/,/
Cc1oc(-c2cccs2)nc1CC(=O)Nc1ccccc1O,-24.3%,/,/,/,/,/
O=C(NCc1ccco1)c1cc(C(=O)C2CCCCC2)c[nH]1,-21.0%,13.5%,11.0%,?,?,-15.3%
O=C(OCc1nc2ccccc2o1)c1ccccc1F,2.5%,/,/,/,/,/
O=C(CCC(=O)OCC(=O)c1ccc(-c2ccccc2)cc1)Nc1cccc(Cl)c1,0.0%,12.6µM*,7.08µM*,17.3%,1.2%,2.4%
C[N+](C)(C)CCOC(=O)C1(c2ccccc2)CCCC1,154.4%,-7.7%,-0.8%,1.3%,-27.1%,-29.3%
Cc1ccc(NC(=O)CN(C)Cc2nc3ccccc3c(=O)[nH]2)c(Br)c1,172.5%,?,11.2µM*,?,20.6µM*,-45.8%
CCCCNC(=O)c1nc2cc(C)c(C)cc2nc1-c1cccc(Br)c1,-0.8%,/,/,/,/,/
COc1ccc(-c2noc(CN(C)Cc3ccccc3)n2)cc1,-2.4%,-3.0%,16.3%,2.4%,18.4µM*,-15.7%
Cc1noc(C)c1S(=O)(=O)N(CC(=O)Nc1ccc(F)cc1F)c1ccc(C(C)C)cc1,-21.4%,/,/,/,20.6µM*,?
CC(C)(C)NS(=O)(=O)c1ccc(NC(=S)NC(=O)C2CCC2)cc1,?,-16.4%,17.8µM*,?,?,?
SMILES,ALOX12 inh,Gal4-VP16 FLuc,RORg inh,ELG1 repair inh,DT40 TDP1 no CPT,TDP1 cell CPT
CCC(C)NC(=S)NNC(=O)c1ccc(C(C)(C)C)cc1 (configuration not stated),386.5%,8.91µM*,10µM*,-1.0%,-5.9%,-2.9%
O=C(Nc1ncc([N+](=O)[O-])s1)c1cccc([N+](=O)[O-])c1,0.0%,?,-29.1%,?,20.6µM*,9.2µM*
O=C(N/N=C/c1cccn1-c1ccc([N+](=O)[O-])cc1)c1cccnc1,103.1%,10µM*,?,-14.4%,25.9µM*,13µM*
COc1cc(Nc2nnc(C)s2)c(Cl)cc1Cl,-24.2%,-11.3%,-9.2%,-23.3%,-28.9%,-14.1%
COC(=O)Cc1c(C)c2ccc(OCC(C)=O)c(C)c2oc1=O,0.3%,-17.8%,-0.6%,?,?,-27.5%
COc1ccc(Cc2c(-c3ccco3)nc3c(C)cc(Br)cn23)c(C)c1,?,/,/,/,2.31µM*,2.91µM*
COc1cccc(NS(=O)(=O)c2ccc3[nH]c4c(c3c2)CCCCCC4)c1,6.4%,/,/,/,20.6µM*,16.4µM*
O=[N+]([O-])c1ccc(O)c(/C=N/NC2=NS(=O)(=O)c3ccccc32)c1,-6.6%,1.26µM*,1.26µM*,?,0.517µM*,4.11µM*
O=C(Nc1ccc(-c2cn3ccsc3n2)cc1)C1CCCC1,-9.2%,5.8%,1.2%,?,16.4µM*,14.6µM*
Cc1ccc(-n2c(C)cc(C(=O)COC(=O)c3ccc[nH]c3=O)c2C)cc1C,-13.9%,0.02µM*,-37.8%,?,?,-29.6%
CCN1C(=O)C(CC(=O)Nc2ccc(F)cc2)N(CCCN2CCN(c3ccc(F)cc3)CC2)C1=S (configuration not stated),12.1%,?,-24.6%,?,14.6µM*,14.6µM*
COC(=O)c1c(NC(=O)Cc2cccs2)sc2c1CCC(C)C2 (configuration not stated),?,-13.7%,?,?,?,?
CCCn1nc(C(=O)Nc2cccc(C(=O)OC)c2)c2ccccc2c1=O,-27.7%,-9.3%,3.1%,23.1µM*,?,?
CCCCC(=O)Nc1nnnn1CCC,?,?,14.1µM*,11.4%,-12.5%,14.2%
COc1cc2c(cc1OC)C(C)N(C(C)=O)CC2 (configuration not stated),-19.1%,27.4%,?,?,1.1%,-4.9%
COc1cccc(CN2CCN(C(c3ccccc3)c3ccccc3)CC2)c1O,?,-6.8%,20.1%,?,20.6µM*,?
CCCNC(=O)CN(C)C(=O)CCCc1c[nH]c2ccccc12,-24.7%,/,/,/,/,/
Cn1c(SCc2ccc(F)cc2)nc2ccc(C(=O)NCc3ccccc3)cc21,-21.1%,/,/,/,-20.1%,-25.7%
COc1ccc(N=c2oc3c(OC)cccc3cc2C(=O)NCc2ccco2)c(OC)c1,/,0.0%,47.2%,-9.7%,13µM*,?

# High-throughput results from PubChem BioAssay.
